Source: PubChem BioAssay (National Center for Advancing Translational Sciences (NCATS))
Tau ThT inhib: inhibitors of human tau fibril formation, thioflavin T binding; P10636; Potency, µM (titrated, usually from 57.4 µM), actives largely listed as inhibitors; recombinant tau K18 P301L, heparin-induced fibrillization, ThT fluorescence; 2.1% of 270,000 active; note: nearly all actives have a fitted effect of over 55% in size
Target sequence (P10636 561-689 P618L limits assumed): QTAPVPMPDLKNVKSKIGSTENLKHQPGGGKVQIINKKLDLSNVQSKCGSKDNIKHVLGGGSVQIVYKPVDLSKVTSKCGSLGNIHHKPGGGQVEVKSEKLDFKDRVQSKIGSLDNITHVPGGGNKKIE
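Fibril formation assay: tau K18 P301L at 15 uM with trace Alexa 594 label, heparin inducer 20 uM, pH 7 sodium acetate buffer, 37 C for 6 hr; endpoint ThT signal.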
Tau FP inhib: inhibitors of human tau fibril formation | P10636 | Potency, µM (series often up to 57.7 µM), hits mostly inhibitors | 0.39% of 280,000 active | K18 P301L tau heparin fibrillization, Alexa594 FP, 6 h; note: nearly all actives have a fitted effect of over 55% in size
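K18 P301L tau (15 uM unlabeled/0.24 uM Alexa 594-labeled, final) + compound + heparin 20 uM final; 100 mM NaOAc pH 7; 6 hr 37 C; ThT 30 uM final added, 1 hr RT; FP ex 555/em 632 nm.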
ALDH1A1 block: blocks purified human ALDH1A1 activity; P00352; Purified ALDH1A1, NADH fluorescence, propionaldehyde substrate; Potency, µM (top dose mostly 75.3 µM), hits mostly inhibitors; 7.3% of 220,000 active; active = well fitted inhibition curve with a large enough effect, not every such curve was filed as active; inconclusive = small, poorly fitted or top-dose-only effect, or another doubt; inactive = no such curve, though single readings can be large or run the other way
KDM4E inh: blocks human JMJD2E demethylase activity; 1.6% of 230,000 active; JMJD2E catalytic domain, FDH-coupled NADH fluorescence (FDH is formaldehyde dehydrogenase); Potency, µM (top dose mostly 57.1 µM), most hits filed as inhibitors; B2RXH2; active = well fitted inhibition curve with a large enough effect, not every such curve was filed as active; inconclusive = small, poorly fitted or top-dose-only effect, or another doubt; inactive = no such curve, though single readings can be large or run the other way; note: nearly all actives have a fitted effect of over 50% in size
HPGD block: HPGD (human) dehydrogenase inhibition | P15428 | Potency, µM, usual class: inhibitors | purified HPGD, NADH fluorescence kinetic, PGE2 substrate | 4.3% of 150,000 active | AID 894; active = well fitted inhibition curve with a large enough effect, not every such curve was filed as active; inconclusive = small, poorly fitted or top-dose-only effect, or another doubt; inactive = no such curve, though single readings can be large or run the other way
Target sequence (P15428 whole entry, looked up): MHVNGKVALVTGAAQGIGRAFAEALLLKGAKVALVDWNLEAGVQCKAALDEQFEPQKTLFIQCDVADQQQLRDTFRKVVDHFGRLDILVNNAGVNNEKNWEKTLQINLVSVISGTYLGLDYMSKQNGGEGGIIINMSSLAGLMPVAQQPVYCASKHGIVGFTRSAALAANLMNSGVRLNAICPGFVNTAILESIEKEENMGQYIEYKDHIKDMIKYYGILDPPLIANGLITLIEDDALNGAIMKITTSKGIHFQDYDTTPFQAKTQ
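20 nM HPGD preincubated 15 min at room temperature with compound in 50 mM Tris-HCl pH 8, 0.01% Tween 20. Started with 1 mM NAD+ and 30 uM prostaglandin E2; NADH fluorescence (360/450 nm) read 5 times over 30-s intervals, last minus first.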
Tau fluor cs: counter-screen for tau fibril formation inhibitors; tau K18 P301L Alexa594 fluorescence, heparin fibrillization; Potency, µM (titrated, usually from 57.7 µM); 0.93% of 280,000 active; note: nearly all actives have a fitted effect of over 55% in size
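Human tau K18 P301L (15 uM unlabeled, 0.24 uM Alexa 594-labeled) in 100 mM sodium acetate pH 7 with 20 uM heparin, 6 hr at 37 C. ThT 30 uM added, 1 hr ambient; Alexa 594 FP and total fluorescence read at 555/632 nm.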
Numbers stand for hits; – = inactive; ? = inconclusive; · = not tested or not shown; [ ] = another dose, or the depositor's remark. A selection: hits, their analogues and other compounds. The true share with any hit is near 9.9%. Unless noted, calls come from the whole dose curve; as a rule, active = well fitted curve in the direction sought with a large enough effect; inconclusive = small, poorly fitted or top-dose-only effect, or another doubt; inactive = no such curve, though single readings can be large; an effect the other way counts as inactive or inconclusive.

SMILES	Tau ThT inhib	Tau FP inhib	ALDH1A1 block	KDM4E inh	HPGD block	Tau fluor cs
O=C(O)c1cnc(-c2ccccc2)nc1Sc1cccc(Cl)c1	?	–	–	–	22.4µM	–
Cc1noc(C)c1CSc1nc2[nH]ncc2c(=O)n1-c1ccccc1	–	–	1.26µM	–	–	–
Cc1cc(C)c(-n2c(C)cc(/C=C3/NC(=O)NC3=O)c2C)c(C)c1	?	–	14.1µM	?	–	?
Cc1ccc(NC(=O)c2ccc(COc3ccccc3Cl)o2)cc1	–	–	·	·	·	–
COc1ccc(OC)c2sc(N3CCN(C(=O)C(C)(C)C)CC3)nc12	–	–	·	·	·	–
COc1ccccc1NC1=C(N2CCCCC2)C(=O)c2ccccc2C1=O	12.6µM	?	10µM	–	–	?
C/C(=N/Nc1nc(-c2ccccc2F)nc2ccccc12)c1ccccc1O	10µM	–	·	–	·	?
CNC(=O)c1ccc(=O)n(Cc2cccc(C(F)(F)F)c2)c1	–	–	–	–	·	–
O=C(NCC1CCCO1)c1sc(=S)n2c1[nH]c(=O)c1ccc(C(=O)N3CCCCC3)cc12 (stereo unspecified)	?	–	?	–	0.447µM	?
COc1ccc(/C=C/C(=O)c2ccc3ccccc3c2O)cc1CN1CCOCC1	16µM	–	–	?	–	–
CSc1ccccc1-n1nnnc1SCC(=O)NCc1cccs1	–	–	16µM	–	–	–
COc1ccc(NC(=O)c2ccc3c(SCC(=O)O)c4c(nc3c2)CCC4)c(OC)c1	?	–	·	·	·	–
CCN1CCCC1CNCc1cccc(OC)c1OCc1ccccc1F (stereo unspecified)	–	–	–	–	–	–
Clc1c(-c2nnc3n2CCCCC3)sc2ccccc12	–	–	–	–	2µM	–
Clc1ccc(N=c2ssnc2Cl)cc1	13µM	18µM	1.1µM	10µM	1.8µM	–
Cc1ccc(C)n1-c1sc2c(c1C#N)CCC(C)C2 (stereo unspecified)	–	–	25µM	–	–	–
Cc1ccc(CSCC(=O)Nc2ccc3c(c2)OCO3)cc1	–	–	7.9µM	–	–	–
COC(=O)c1ccc(CSc2nc(N3CCOCC3)c3c(c2C#N)CC(C)(C)OC3)o1	–	–	1.3µM	–	–	–
COc1ccc(NC(=O)C(Cc2ccccc2)NS(=O)(=O)c2ccc3c(c2)CCN3C(C)=O)cc1 (stereo unspecified)	–	–	·	·	·	–
COc1ccc(OC)c(S(=O)(=O)Nc2ccc(C)c(C)c2)c1	–	–	?	–	–	–
CCC(C(=O)N1CCN(c2cc(Cl)ccc2C)CC1)n1nc(C)c2sc3ccccc3c2c1=O (stereo unspecified)	–	–	·	·	·	–
NC(=O)CSc1nc2scc(-c3ccco3)c2c(=O)n1-c1ccccc1	?	?	3.5µM	?	–	–
Fc1ccc(Nc2nc(SCc3cccc(F)c3)nc3ccccc23)cc1	–	14µM	·	·	·	?
CCOC(=O)c1c(C)n(C)c2ccc(OCC(O)CN3C(=O)c4ccccc4S3(=O)=O)cc12 (stereo unspecified)	–	–	2.51µM	–	–	–
C[C@H](Cc1ccccc1)Nc1ncnc2c1ncn2[C@@H]1O[C@H](CO)[C@H](O)[C@H]1O	–	–	–	–	?	–
SMILES	Tau ThT inhib	Tau FP inhib	ALDH1A1 block	KDM4E inh	HPGD block	Tau fluor cs
O=C1C(Nc2cccc(O)c2)=C(N2CCCCC2)C(=O)c2ccccc21	14.1µM	?	?	–	–	17.8µM[quencher]
CCCN(Cc1cccs1)C(=O)Nc1ccc(Br)c(C)c1	–	–	·	·	·	–
CN1COc2ccc3ccccc3c2C1	?	–	–	14.1µM	·	?
O=C(Nc1cccc(S(=O)(=O)N2CCCC2)c1)c1ccc2c(=O)n3c(nc2c1)CCCCC3	–	–	3.5µM	–	–	–
COc1ccc(Oc2ncc3nc(-c4cccs4)c(=O)n(C)c3n2)cc1	·	·	?	·	–	·
CC(=Nc1cc(C(=O)c2ccccc2)ccc1N)C1=C(O)CC(C)(C)CC1=O	?	–	7.9µM	–	·	–
O=C(NCCc1ccccc1)c1cnc2sc(N3CCCCC3)nn2c1=O	–	–	·	·	·	–
CCN(CC)C(=S)SCC(=O)Nc1nc(-c2ccccc2)c(-c2ccccc2)o1	–	–	12.6µM	–	–	–
COCCN(C(=O)Cc1cccs1)C(C(=O)NCc1ccc(OC)cc1)c1ccc(C)cc1 (stereo unspecified)	–	–	2µM	–	–	–
COC(=O)c1cccc(-c2ccc(C(c3c(C)[nH][nH]c3=O)c3c(C)[nH][nH]c3=O)o2)c1	7.94µM	?	6.31µM	–	·	–
O=C1c2ccccc2-c2onc3c(Br)cc(NC4CCCCC4)c1c23	11µM	?	·	·	·	–
